The values below come from PubChem BioAssay AID2546 (National Center for Advancing Translational Sciences (NCATS), 2010).

Screen size: about 310,000 compounds; about 11,000 (3.5%) were called active. Roughly 8% stayed inconclusive and do not appear here. Only a selection was taken, and actives are over-represented in it overall. Values without a mark were called inactive. Calls come from the whole dose curve; as a rule, active = well fitted inhibition curve with a large enough effect; inconclusive = small, poorly fitted or top-dose-only effect, or effect the other way; inactive = flat fitted curve, though single readings scatter.
% is set by controls: 0 for no effect and ±100 for the full control effect; potency is the fitted concentration of half-maximal effect.

A short description of the assay: VP16 counterscreen qHTS for inhibitors of ROR gamma transcriptional activity.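 Note: Gal4-VP16 expression switched on by copper sulfate through the metallothionein promoter; nearly all actives have a fitted effect of over 50% in size.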 Particulars: Drosophila S2 Gal4-VP16 UAS-luciferase, luminescence, 20 h; series mostly up to 53.6 µM; activity, negative = inhibition: at the top concentration.
`COC(=O)[C@H](C)NC(=O)Nc1ccc(OC(F)(F)F)cc1`: the “activity, negative = inhibition” value is 5.72%.

For the molecule `CCCCCCCCn1c2c(c(=N)c3c1CCC3)CCCC2`, the Potency was 2.51 µM (active). With `c1ccc(-c2nc(NCc3ccco3)c3ccccc3n2)cc1`, the “activity, negative = inhibition” value was -86.1%. On to `CCOc1ccc(N(CC(=O)NCCc2ccc(F)cc2)S(=O)(=O)c2ccccc2)cc1`, for which the “activity, negative = inhibition” value is -5.48%.

With `C#CCN(N(C)c1ncc(C(F)(F)F)cc1Cl)S(=O)(=O)c1ccc2ccccc2c1`, the “activity, negative = inhibition” value was 5.11%. As for `CCc1c(C)c2ccc(OC3CCCCC3=O)cc2oc1=O` (stereo not given), the “activity, negative = inhibition” value is 6.03%.

Take `Cc1ccc(C(=O)COC(=O)CCN2C(=O)C3C4CCC(C4)C3C2=O)cc1C` (stereo not given): the “activity, negative = inhibition” value was 6.49%. Same read-out and setting: for `COc1ccc(S(=O)(=O)N2CCSCC2)cc1` the value was 10.7%; for `Cc1ccc(SCc2c(C(=O)N/N=C/C3CC=CCC3)nnn2-c2nonc2N)cc1` (stereo not given), -5.45%. Take `O=C(NNC(=S)NC1CCCCC1)c1ccccc1Cl`: the activity, negative = inhibition is -4.51% [at 10 µM]. Same read-out and setting: for `C=C1C(=CC=C2CCC[C@@]3(C)[C@@H]2CC[C@H]3[C@H](C)CCCC(C)C)C[C@@H](O)C[C@@H]1O` the value was -9.25%. Consider `CCn1c2ccc(F)cc2c2nnc(SCCN3CCOCC3)nc21`, for which the “activity, negative = inhibition” value is -1.32%. For `COC(=O)c1cc(NS(=O)(=O)c2ccc3c(c2)c(=O)n(C)c(=O)n3C)cc(C(=O)OC)c1`, the “activity, negative = inhibition” value is -8.45%. With `C=CCn1c(=O)c(C(=O)NCc2ccc3c(c2)OCO3)c(O)c2ccccc21`, the “activity, negative = inhibition” value was -4.31%. In the case of `CCOc1cc(/C=N/n2cnnc2)c(Br)cc1O`, the Potency is 5.62 µM (active). Take `CCN(CC)c1ccc(/C=N/NC(=O)CNC(=O)c2cccnc2)cc1`: the “activity, negative = inhibition” value is 2.67%. For the molecule `CCc1c(C)nc(SCC(=O)NC2CCCC2)[nH]c1=O`, the “activity, negative = inhibition” value was 7.14%.

Consider `COc1ccc(OC)c(C(C)NC(=S)Nc2ccc(S(=O)(=O)Nc3ncccn3)cc2)c1` (stereo not given), for which the “activity, negative = inhibition” value was 10.8%.

Turning to `O=C(CCCN1C(=O)/C(=C/c2ccccc2)SC1=S)Nc1ccc(O)cc1`, the Potency was 2 µM (active). Take `CCOC(=O)c1c(NC(=S)Nc2ccccc2C)sc2c1CCC2`: the Potency is 5.62 µM (active). As to `CC(C)c1ccc(C(=O)OC2CCOC2=O)cc1` (stereo not given), the “activity, negative = inhibition” value is 13.4%. Take `CCCCNC(=O)c1cn(CC)c2cc(N3CCN(C(=O)c4ccco4)CC3)c(F)cc2c1=O`: the “activity, negative = inhibition” value was 2.5%. In the case of `Cc1c(C)c(C)c(S(=O)(=O)NCCc2ccccn2)c(C)c1C`, the “activity, negative = inhibition” value is 12.6%. Turning to `CCOC(=O)c1c(S(=O)(=O)Nc2cccc(Cl)c2)c(C)n(C)c1C`, the “activity, negative = inhibition” value was -12%. Take `C/C(=N\Nc1ncc(Cl)cc1Cl)c1ccc(S(=O)(=O)NCc2ccco2)cc1`: the Potency was 3.16 µM (active).

For the molecule `Cc1csc(NC(=S)Nc2cccc(Cl)c2)n1`, the Potency is 1 µM (active).

Consider `O=C(CSc1nnc(-c2ccccc2O)o1)NC1CCCCC1`, for which the “activity, negative = inhibition” value was -6.98%.

As to `CCn1c(=O)cc(OCC(=O)NCCCN2CCN(c3cccc(Cl)c3)CC2)c2ccccc21`, the “activity, negative = inhibition” value was -3.73%. With `O=C(OCc1ccc(Br)cc1)c1cccc(-c2nnc(-c3ccccc3)o2)c1`, the “activity, negative = inhibition” value is -23.9%.

Turning to `C=C1/C(=C\C=C2\CCCC3(C)C2CCC3C(C)/C=C/C(O)C2CC2)CC(O)CC1O` (stereo not given), the Potency is 12.6 µM (active). Regarding `CCOC(=O)C1CCN(C(=O)Cn2nc(C)c3c(C)n(-c4ccccc4)nc3c2=O)CC1`, the “activity, negative = inhibition” value was -3.98%. Regarding `COc1ccc(C(=O)CSc2nc(C)cc(C)n2)cc1[N+](=O)[O-]`, the “activity, negative = inhibition” value is 8.46%. On the same count and under the same terms, for `CCOc1ccccc1-c1cc(C(=O)N/N=C(\C)c2cccnc2)c2ccccc2n1` the value was -21%. Turning to `Cc1cc(C)nc(N/N=C/c2c(CO)cnc(C)c2O)n1`, the “activity, negative = inhibition” value is -10.3%. Still for that read-out and setting: for `Cc1nc2sc3c(c2c(=O)n1NC(=O)CCl)CCCC3` the value was 0.993%. On to `CCOC(=O)c1ccc(N2C(=O)CC(N(C)Cc3ccccc3)C2=O)cc1` (stereo not given), for which the “activity, negative = inhibition” value was -0.343%. Turning to `Cc1cccc(OCC(=O)NCCCNC(=O)c2ccccn2)c1`, the “activity, negative = inhibition” value was 4.73%. As for `COc1ccccc1C(=O)OCC(=O)NCCNC(=O)COC(=O)c1ccccc1OC`, the “activity, negative = inhibition” value is 10.1%. As to `CCCOc1ccc(C(=O)NCCc2ccccc2)cc1`, the Potency is 14.1 µM (active).

As for `COc1ccc(CCc2nc(-c3cccs3)no2)cc1`, the “activity, negative = inhibition” value is 6.91%. The same measure, in the same setting: for `Cc1nc2cc(C(F)(F)F)ccc2n1CCNc1nc(-c2cc(Cl)c(N)c(Cl)c2)cs1` the value was -0.934%.

Consider `Cc1ccc(-n2ncc3c2CCCC3NC(=O)c2cnccn2)cc1C` (stereo not given), for which the “activity, negative = inhibition” value is -18.1%.

In the case of `CN1c2ccc([N+](=O)[O-])cc2C(C)(C)C12C=Cc1cc(C(=O)O)ccc1O2` (stereo not given), the “activity, negative = inhibition” value is 1.53%.

Take `COc1ccc(-c2cc(C(=O)N3CCN(Cc4ccc5c(c4)OCO5)CC3)on2)cc1OC`: the “activity, negative = inhibition” value is -0.461%.

Take `CC(=O)Nc1cccc(/C(C)=N/NC(=O)c2ccccc2Cl)c1`: the “activity, negative = inhibition” value is -3.27%. With `COc1cc2ccccc2cc1C(=O)Nc1ccc(NC(=O)c2cccs2)cc1`, the “activity, negative = inhibition” value is -13.3%. Consider `Cc1ccc2c(c1)N(CC(=O)N1CCOCC1)C(=O)CO2`, for which the “activity, negative = inhibition” value is -15.3%. Take `O=C(Nc1cccc(S(=O)(=O)Nc2ccc(Cl)cc2)c1)c1ccc2c(c1)OCCO2`: the Potency is 0.794 µM (active). Turning to `Cc1cc(Cl)ccc1NC(=S)NCCCN1CCCC1=O`, the “activity, negative = inhibition” value was 4.91%. Turning to `COC(=O)c1c(NC(=O)COc2ccc(Cl)cc2Cl)sc2c1CC(C)(C)NC2(C)C`, the Potency was 22.4 µM (active). For the molecule `CCCCCCC(O)(CCN1CCCCC1)c1ccccc1` (stereo not given), the “activity, negative = inhibition” value was -16.4%. On to `CC(C)NS(=O)(=O)c1ccc(OCC(=O)NC2CCCCCC2)cc1`, for which the “activity, negative = inhibition” value is -4.5%. In the case of `Clc1ccc(C(Cn2ccnc2)OCc2ccsc2Cl)c(Cl)c1` (stereo not given), the Potency was 15.8 µM (active). Regarding `COc1ccc(CC(=O)N[C@@H](CCSC)c2nc3ccccc3[nH]2)cc1`, the “activity, negative = inhibition” value is -4.35%. With `O=C(O)c1ccc(N/N=C/c2ccc3ncccc3c2)cc1`, the Potency was 0.398 µM (active).
